Screens from PubChem.
p-CIP stab down: lowers stability of the mouse p/CIP coactivator protein. F442A p/CIP-EGFP cells, EGFP fluorescence, 16 h. decrease of EGFP signal, % at 10 µM. actives 0.01% (n = 290,000);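 active = EGFP signal decrease of at least 30% at 10 µM or well 3 SD below plate mean, unless failing retest; inactive = the rest, including hits failing retest or dose response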
HSF-1 act: increases HSF-1 driven luciferase reporter signal. NIH3T3-HGL HSF-1 luciferase reporter, MG132, 8 h; 100% = twice DMSO control signal. activation, % at 9 µM. actives 1.7% (n = 300,000). AID 504408;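 active = mean replicate activation of at least 50% with a set share of replicates each reaching 50%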;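 also: 0% = median of the neutral control wells and 100% = twice that signal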
HSP90 inh: blocks HSP90-mediated luciferase refolding in reticulocyte lysate; actives 0.91% (n = 290,000); inhibition, % at 5.6 µM; Rabbit reticulocyte lysate, luciferase refolding luminescence, 3 h;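 active = inhibition above the screen-wide mean plus 3 SD, computed separately per campaign, cut at about 16% in these data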;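 also: 0% = DMSO wells and 100% = 60 µM geldanamycin wells; inhibitors lower the luminescence because luciferase stays unfolded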
Hsp70 act: Hsp70 transcriptional activation, primary screen; HeLa Hsp70 promoter luciferase reporter, luminescence; scaled: vehicle 0, proteasome-inhibitor control 100%; activation, % at 10 µM; actives 0.04% (n = 200,000); AID 1203;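 active = activation above the mean across all tested compounds plus 3 SD, cutoff set per campaign, cut at about 5.5% in these data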;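 also: 100% = MG132 at 30 µM as the positive control and 0% = DMSO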
HSF1 inh: HSF1 inhibition; actives 0.77% (n = 300,000); activity change, negative = inhibition, % at 7.5 µM (by protocol); NIH3T3-HGL HSE-luciferase, MG132-induced, luminescence 8 h; hits give low values;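 active = more than half of replicate wells show activity change below -50%, luminescence cut by over half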;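 also: luciferase reports HSF-1 transcriptional activity via heat shock element; 0% = median of DMSO wells and -100% = zero luminescence signal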
NALP1 yeast inh: inhibitors of NALP1 inflammasome in yeast; actives 0.61% (n = 280,000); inhibition, % at 10 µM; S. cerevisiae NALP1/ASC/caspase-1 growth, X-gal OD620, 72 h; in the data active = inhibition mostly above about 24%, no sharp cut-off; inactive = mostly below about 32%
Active calls of the source: *; nt = no result shown. A selection: hits, their analogues and other compounds. The true share with any hit is near 3.8%.

SMILES	p-CIP stab down	HSF-1 act	HSP90 inh	Hsp70 act	HSF1 inh	NALP1 yeast inh
O=C(Nc1cc(-c2nc3ncccc3o2)ccc1Cl)c1cccs1	-16	-7	0	nt	0	-6
N/C(=N\OC(=O)CSc1ccccc1)c1cccc([N+](=O)[O-])c1	-8	nt	-4	0	nt	14
O=C(Nc1ccc(Oc2cccnc2)cc1)C1CCN(Cc2cccc(Cl)c2)CC1	10	-5	-1	nt	2	36*
CCN(C(=O)Nc1cccc(Cl)c1)c1ccccc1	-7	0	2	nt	7	15
S=C(NCCSCc1ccc(Cl)cc1Cl)Nc1ccccc1	0	52*	0	0	35	5
CCCNc1nc(C)nc2c1cnn2CCc1ccccc1	-10	45	0	0	22	-13
CC(Cc1ccccc1)NC(=O)c1cc([N+](=O)[O-])ccc1Cl (configuration not stated)	-4	1	15	nt	5	36*
NNC(=O)c1nc[nH]c1C(=O)Nc1ccccn1	-7	-5	0	0	4	-3
Cc1nc(NC(C)C)c2cnn(CCc3ccccc3)c2n1	-8	54*	0	3	44	-6
O=C(Nc1ccc(Nc2ccccc2)cc1)c1ccco1	4	67*	0	0	31	12
C/C(=N/N=C/c1ccccc1O)c1ccccc1O	-5	-5	-1	nt	9	28
Cc1ccc(S(=O)(=O)CCN2CCN(c3ccccc3)CC2)cc1	7	120*	-1	nt	96	9
COc1cc(NC(=O)CSCc2ccccc2)c(C(=O)O)cc1OC	-14	-3	4	nt	3	11
Cc1[nH]nc(N=Cc2c(O)n(C)c(=O)n(C)c2=O)c1-c1ccccc1	11	5	nt	nt	-2	10
CCC(C)NC(=O)[C@H](CSCc1ccccc1)N1Cc2ccccc2C1=O (some centres not stated)	-5	-2	1	0	2	42
O=C(CCN1Cc2ccccc2C1)c1ccc2c(c1)OCCO2	-1	12	7	0	27	8
COc1ccc(NC(=O)CSc2nnc3ccc(-c4ccncc4)nn23)cc1OC	-6	-80	-5	0	-75*	2
Cn1c(CNC(=O)CCNC(=O)c2ccccc2)cc(=O)n(C)c1=O	-11	-7	-2	nt	2	10
COc1ccc(CC(=O)OCN2C(=O)c3ccccc3C2=O)cc1OC	-5	0	-2	nt	2	0
COCCNC(=O)CCc1nnc(C2(c3ccc(Cl)cc3)CCC2)o1	-4	-65	-2	0	-56*	-1
Cn1c(O)c(N=NC(=O)CNC(=O)/C=C/c2ccccc2)c2ccccc21	-10	4	-4	nt	-2	37*
CCOC(=O)C1=C(COc2ccccc2)NC(=O)NC1c1ccc(Cl)cc1 (configuration not stated)	-13	21	1	nt	12	1
Clc1cnc2nc(SC/C=C/c3ccccc3)[nH]c2c1	-6	13	-1	nt	18	nt
Cc1ccc(S(=O)(=O)CCC(=O)Nc2sccc2C#N)cc1	nt	-12	nt	nt	-1	nt
CC(C)CCNC(=O)c1onc(CSc2nc3ccccc3[nH]2)c1C(=O)NCCC(C)C	-4	-2	0	nt	-4	20
SMILES	p-CIP stab down	HSF-1 act	HSP90 inh	Hsp70 act	HSF1 inh	NALP1 yeast inh
O=C(OCC(=O)N1CCCCC1)c1cc2ccccc2cc1O	-4	-9	-2	0	0	32
COc1ccc(/C=N/Nc2cc(C)nc3ccc(Br)cc23)cc1	9	59*	-2	nt	7	27
COc1ccc(/C(N)=N/OC(=O)COc2ccccc2Cl)cc1	-9	58*	-2	0	32	26
CCOc1ccc(NC(=O)CCCNC(=O)Cn2cnc3sc(C)c(C)c3c2=O)cc1	-26	-70	-4	nt	-64*	29
Cc1ccc(COc2ccc(Br)cc2/C=N/O)cc1	-6	94*	-2	0	74	17
Cc1ccc(C(=O)Nc2sc3c(c2C(=O)O)CCCCC3)o1	-11	19	12	0	20	14
Cc1ccc2oc(=O)c(/C=C(\O)c3sc(C)nc3C)nc2c1	-1	1	-4	0	2	42
CCOc1cccc(-c2c(C(=O)N/N=C/c3ccco3)nnn2-c2nonc2N)c1	-1	18	-2	nt	-2	-9
CCCN(C(=O)CSc1nc2ccccc2n1CC)C1CCS(=O)(=O)C1 (configuration not stated)	-11	1	1	nt	-7	21
COc1ccc(CN2CCNC(=O)C2CC(=O)N(C)C2CCOCC2)c(F)c1 (configuration not stated)	15	-3	-1	nt	-3	9
COc1ccc(C(=O)/C=C/Sc2nc3ccccc3o2)cc1	-14	93*	-1	nt	73	21
COc1cccc(C2=NC(C)(C)NC(c3ccccc3O)C2)c1 (configuration not stated)	-7	nt	-1	0	nt	16*
CC(=O)NC(C(=O)c1ccccc1)N1CCCCC1 (configuration not stated)	-8	-10	4	nt	-3	14
Cc1ccc(S(=O)(=O)N2CCCOC2CNC(=O)C(=O)NCc2ccccc2C)cc1 (configuration not stated)	3	-9	5	nt	-1	10
CCC(C)NC(=O)CN(C1CCCCC1)S(=O)(=O)c1ccc(F)cc1 (configuration not stated)	-8	-3	-1	nt	0	17
COC(=O)c1ccc(N2CCN(C(C)=O)CC2)c(NC(=O)COc2ccccc2C)c1	-2	-72	8	0	-64*	4
Cc1ccc(NC(=O)[C@H](C)NC(=O)C2CCN(C(=O)[C@H](CC(C)C)NC(=O)OC(C)(C)C)CC2)cc1	1	-9	0	nt	0	29
CCCCNc1nc(-c2ccccc2)nc(-n2ccnc2)n1	15	-6	1	0	-4	44*
ONc1cccnc1-n1nc(C(F)(F)F)cc1C(F)(F)F	0	3	5	0	-4	7
CC[C@@H](C)CN1C(=O)N[C@@H](c2ccccc2)C(C(C)=O)=C1C	nt	-2	nt	nt	2	nt
O=C(Nc1cccs1)Nc1c(F)c(F)cc(F)c1F	2	59*	-6	0	15	21
COC(=O)/C(=N\Nc1ccc(Cl)cc1)Sc1nnc(-c2ccc(OC)cc2)n1C	2	17	-3	-1	-4	16
COc1ccc(N2CC(C(=O)Nc3ccccc3N3CCCC3)CC2=O)c(OC)c1 (configuration not stated)	nt	-6	nt	nt	-4	nt
Cc1ccc(N/N=C2\CS(=O)(=O)N(C)c3ccsc32)cc1	-9	88*	2	0	73	26
CN(C)c1ccc(P(=O)(OC2CCCCC2)C(O)c2cccnc2)cc1 (configuration not stated)	-9	22	2	0	2	-25
CC(C)(C)c1ccc(C(=O)c2c[nH]c(C(=O)NCCc3ccccn3)c2)cc1	-17	-6	16*	0	0	-12
O=C(Nc1cc2c(cc1Br)OCCO2)c1cccs1	-4	34	3	0	14	22
